Measurements from PubChem BioAssay (NCI).
The panel holds about 79,000 compounds, 15% with a hit somewhere; the sample as a whole holds those more often. Rule as the data show it: active = growth inhibition above about 70%; inactive = the rest.

Tests used:
[1] = NCI Yeast Anticancer Drug Screen. Data for the rad50 strain (AID 155);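 also: 0% = growth of vehicle-only cultures of the same strain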; settings: S. cerevisiae rad50 strain growth inhibition; at 50.0 µM; active compounds read high
In short: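 Compounds were tested on a yeast strain with an engineered DNA damage repair alteration; the reported value is growth inhibition normalised to vehicle treatment.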

[2] = NCI Yeast Anticancer Drug Screen. Data for the mec2-1 strain (AID 157); settings: S. cerevisiae mec2-1 strain, at 50.0 µM, active compounds read high
In short: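 Mutant yeast (mec2-1) grown with compound; growth inhibition relative to vehicle control reported.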

[3] = NCI Yeast Anticancer Drug Screen. Data for the sgs1 mgt1 strain (AID 161);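 also: 0% = growth of cultures given vehicle only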; settings: S. cerevisiae sgs1 mgt1 strain, at 50.0 µM, active compounds read high
In short: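 Growth of a repair-deficient yeast mutant was monitored after compound treatment and expressed as inhibition relative to vehicle-treated cultures.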

[4] = NCI Yeast Anticancer Drug Screen. Data for the cln2 rad14 strain (AID 165);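 also: 0% = growth equal to vehicle treated cultures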; settings: S. cerevisiae cln2 rad14 strain, at 50.0 µM, active compounds read high
In short: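 Readout is yeast growth inhibition versus vehicle-treated controls, using a strain with cln2 and rad14 alterations exposed to compound.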

[5] = NCI Yeast Anticancer Drug Screen. Data for the bub3 strain (AID 167); settings: S. cerevisiae bub3 mutant strain, at 50.0 µM, active compounds read high
In short: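 Growth of a checkpoint-deficient yeast mutant is measured after compound exposure. Values represent inhibition relative to vehicle.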

[6] = NCI Yeast Anticancer Drug Screen. Data for the mlh1 rad18 strain (AID 175); settings: S. cerevisiae mlh1 rad18 strain growth inhibition; at 50.0 µM; active compounds read high
In short: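 Genetically defined yeast (DNA repair-deficient) exposed to compounds; growth inhibition determined relative to vehicle.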

Measured: growth inhibition

CC(CCC(=O)O)[C@H]1CCC2[C@@H]3CC[C@@H]4CC(O)CC[C@]4(C)C3CC[C@@]21C (stereo partly specified)
inactive: [1] -31.1% | [2] -18.1% | [3] -13.8% | [4] -0.1% | [5] -16.1% | [6] -26.7%

COc1cc2c(cc1OC)C1CCN3CCCC3N1CC2 (stereo unspecified)
inactive: [1] -7.8% | [2] 7.6% | [3] 0.1% | [4] -14.9% | [5] 2.2% | [6] 3.3%

CC(C)(c1ccccc1)[Si](c1ccccc1)(c1ccccc1)c1ccccc1
inactive: [1] 30.1% | [2] -7.05% | [3] 9.95% | [4] 3.2% | [5] -6.85% | [6] 0.65%

C[CH2][Ge]([CH2]C)[CH2]C.C[CH2][Ge]([CH2]C)[CH2]C
inactive: [1] 6.5% | [2] 0.35% | [3] -2.45% | [4] -25.4% | [5] 0.9% | [6] -3%

CC1(C)C2CCC1(C)C(NC(=O)COCCOCC(N)=O)C2 (stereo unspecified)
inactive: [1] -45% | [2] -53.1% | [3] -52.6% | [4] -2.55% | [5] -54.9% | [6] -67.3%

CC(C)c1nc(N)nc(N)n1
inactive: [1] 4.8% | [2] -23.8% | [3] 5.8% | [4] 12.8% | [5] 1% | [6] -16.8%

CCN(CC)CCN(CCN(CC)CC)c1c(OC)cccc1OC
inactive: [1] 5.8% | [2] -13.2% | [3] 9.25% | [4] -14.4% | [5] 9.15% | [6] 15.8%

COc1ccccc1Nc1nc(N)nc(N)c1N
inactive: [1] 0.85% | [2] -3.65% | [3] 5% | [4] -3.75% | [5] -4.9% | [6] 11.2%

CN(C)CCOC(=S)S
inactive: [1] 1.85% | [2] -0.4% | [3] -9.3% | [4] 1.5% | [5] 10.3% | [6] -1%

OCC(O)C(O)C(CN=Cc1ccccc1O)N=Cc1ccccc1O (stereo unspecified)
inactive: [1] 5.05% | [2] 1% | [3] 3% | [4] -26.1% | [5] 12.9% | [6] -2.45%

O=C(Nc1ccc(Cl)cc1)Nc1nnc2nc(C(C(=O)c3cccs3)c3nc4nnc(NC(=O)Nc5ccc(Cl)cc5)n4[nH]c3=O)c(=O)[nH]n12
inactive: [1] 1.55% | [2] 12.2% | [3] 0.1% | [4] 15.8% | [5] 0.05% | [6] -13.8%

N#CC(NCc1cccc(CNC(C#N)c2ccccc2)c1)c1ccccc1 (stereo unspecified)
inactive: [1] -4.8% | [2] 8.4% | [3] -28.1% | [4] -16.4% | [5] -28.7% | [6] -19.8%

COc1c2ccoc2c(S(=O)(=O)Nc2ccc(Cl)cc2)c2oc(C)cc(=O)c12
inactive: [1] 4.7% | [2] -29.9% | [3] -13.9% | [4] -8.15% | [5] -11.8% | [6] -24.8%

CCCCCCCCSC(SCCCCCCCC)=C1C(=O)N(c2ccccc2)N=C1C
inactive: [1] -5.9% | [2] -12.3% | [3] 2.2% | [4] 19.6% | [5] -28.1% | [6] -13%

O=C1c2ccccc2C(=O)N1CCc1ccccc1
inactive: [1] -12.1% | [2] 7% | [3] -6.9% | [4] -36% | [5] 16.6% | [6] 14.1%

O=S1(=O)OCCOS(=O)(=O)C1(F)Br
inactive: [1] -38.4% | [2] -4.7% | [3] -19.6% | [4] -8% | [5] -20.6% | [6] -29.8%

O=c1c2ccccc2nc(-c2ccccc2)n1/N=C/c1cccnc1
inactive: [1] 0.9% | [2] 49.5% | [3] 30.8% | [4] -10.8% | [5] 7.5% | [6] 41.2%

O=C1C=CC(=O)c2c1c1c(c3c2C2c4ccccc4C3c3ccccc32)C2c3ccccc3C1c1ccccc12
inactive: [1] -13.5% | [2] -16.1% | [3] 19.9% | [4] -8.25% | [5] -5.75% | [6] 12.7%

C[C@]12CC[C@H](OC3CCCCO3)CC1=CC[C@@H]1C2CC[C@]2(C)/C(=N/OCCC#N)CCC12 (stereo partly specified)
inactive: [1] 16.9% | [2] 15.2% | [3] -3.85% | [4] -49.4% | [5] 3.3% | [6] 28.1%

CCCCn1cnc2c(SCCNC(=O)N(C)N=O)ncnc21
inactive: [1] 6.3% | [2] -8.25% | [3] 10.3% | [4] -45.3% | [5] 3.5% | [6] -2.05%

C/C(CC/C(C)=N/NC(N)=O)=N/NC(N)=O
inactive: [1] 1.7% | [2] -3.5% | [3] -9.85% | [4] 0.55% | [5] 21.9% | [6] -9.2%
